Shown are actives, neighbours in structure and some others; about 1.1% of the full set was active somewhere.
VLA-4 inh = inhibition in human VLA-4 binding assay, primary screen, VLA-4 allosteric modulator project, MLPCN library, flow cytometry, VLA-4 expressing cells; Integrin alpha-4 (Homo sapiens), P13612; ligand binding flow cytometry; inhibition, % (about 7 µM as worked out from the volumes in the protocol); 330,000 tested, 0.2% active; in the data active means inhibition above about 50%
Target sequence (P13612 whole entry, looked up): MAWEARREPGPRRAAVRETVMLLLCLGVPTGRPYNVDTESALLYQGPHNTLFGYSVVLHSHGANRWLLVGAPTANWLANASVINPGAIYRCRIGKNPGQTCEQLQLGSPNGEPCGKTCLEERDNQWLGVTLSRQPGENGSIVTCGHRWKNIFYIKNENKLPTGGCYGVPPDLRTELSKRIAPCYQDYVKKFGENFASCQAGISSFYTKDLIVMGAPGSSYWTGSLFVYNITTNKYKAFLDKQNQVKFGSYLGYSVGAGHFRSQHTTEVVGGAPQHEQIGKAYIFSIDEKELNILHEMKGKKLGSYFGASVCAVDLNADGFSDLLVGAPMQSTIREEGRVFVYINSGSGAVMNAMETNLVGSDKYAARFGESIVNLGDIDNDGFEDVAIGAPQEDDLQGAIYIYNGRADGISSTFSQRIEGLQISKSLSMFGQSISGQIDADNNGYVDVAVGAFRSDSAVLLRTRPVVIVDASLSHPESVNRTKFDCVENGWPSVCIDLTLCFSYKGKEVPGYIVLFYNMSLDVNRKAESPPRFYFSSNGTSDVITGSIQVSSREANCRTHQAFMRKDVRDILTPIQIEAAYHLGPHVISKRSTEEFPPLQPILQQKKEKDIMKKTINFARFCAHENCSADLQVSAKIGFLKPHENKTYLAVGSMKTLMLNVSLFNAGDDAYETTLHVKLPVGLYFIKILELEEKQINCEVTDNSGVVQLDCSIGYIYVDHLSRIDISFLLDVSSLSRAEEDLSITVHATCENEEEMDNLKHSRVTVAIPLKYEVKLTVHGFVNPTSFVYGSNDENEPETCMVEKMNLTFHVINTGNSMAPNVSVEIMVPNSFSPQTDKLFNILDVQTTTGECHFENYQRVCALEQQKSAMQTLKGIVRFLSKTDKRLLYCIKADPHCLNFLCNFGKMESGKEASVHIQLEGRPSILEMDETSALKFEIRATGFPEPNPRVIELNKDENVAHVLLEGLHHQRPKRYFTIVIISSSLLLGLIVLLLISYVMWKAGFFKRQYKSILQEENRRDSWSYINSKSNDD
ABCB6 inh MLPCN = ABCB6 transporter inhibitors, primary screen, K562-ABCB6 cells, flow cytometry, MLPCN library | ATP-binding cassette sub-family B member 6 (Homo sapiens), Q9NP58 | K562-ABCB6 porphyrin accumulation, 1 h; stronger effect = lower value | fluorescence ratio to DMSO, % at 10 µM | 360,000 tested, 0.19% active | AID 602162, 2011;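 active means fluorescence ratio to DMSO below 75%, the collection mean minus 3 SD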;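 further: signal is porphyrin accumulated inside mitochondria; 100% equals median channel fluorescence of DMSO control wells; lower ratio means ABCB6 inhibition with less porphyrin fluorescence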
CaV13 ICDI inh = Disruptors of the CACNA1D IQ motif to Ca2+-dependent inactivation inhibitor domain association, primary screening, Förster resonance energy transfer in intact living …; 340,000 tested, 0.098% active; HEK cells, CFP/YFP FRET ICDI-IQ, plate reader, 10 min; percent FRET-ratio fall versus neutral wells; AID 743397; inhibition, % at 12.3 µM;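 active means mean replicate inhibition of at least 30% and at least 1% of replicates passing that level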;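 further: 0% = median of the neutral control wells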
Exocytosis inh = LAMP-1 surface exposure blockers, TALL-104 cells – cell-based, flow cytometry, MLPCN library, primary screen. TALL-104 LAMP-1 surface exposure; cells stimulated with thapsigargin and PMA. inhibition, % at 10 µM. 360,000 tested, 0.66% active;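 active means inhibition above about 55%, limit read from the data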
VLA-4 mod pick = retest of VLA-4 allosteric modulators, confirmation, cell-based, cherry-picked plates, U937, HUTS-21 LIBS antibody; U937 cells, HUTS-21 LIBS mAb binding, flow cytometry; LDV ligand present at threefold Kd; inhibition, % at 6.7 µM; 1,300 tested, 2% active; shares compounds with VLA-4 inh; in the data active means inhibition above about 40%;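 further: 0% = ligand without compound and 100% = no ligand background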
Starred values were filed as active, the others as inactive; i = inactive; / = no result shown; + = active, no number; ! = not active in a repeat.

SMILES	VLA-4 inh	ABCB6 inh MLPCN	CaV13 ICDI inh	Exocytosis inh	VLA-4 mod pick
Cc1cc(C(=O)CN2CCCC(C)C2)c(C)n1-c1ccc(F)cc1 (stereo not given)	42	102	-4	-12	-10
Cc1cc(C)n(C(=O)CNC(=O)/C=C/c2ccccc2)n1	18	91	-5	2	/
FC(F)(F)c1cccnc1N1CCN(c2ncnc3nc[nH]c23)CC1	50*	100	-6	-4	7
COC(=O)C1=C(NC(=O)COc2ccc3ccccc3c2)CCS1	41	99	-5	3	-13
CCOC(=O)c1[nH]c2ccccc2c1NC(C)=O	68*	89	-7	4	-4
CCN(CC(=O)Nc1ccccc1C(F)(F)F)C(=O)c1ccc(=O)n(Cc2ccccc2)n1	-1	100	-3	3	/
Cc1nc2c(C(=O)NCc3cccs3)cnn2c(C)c1Cc1ccccc1	3	/	/	/	/
CC(=O)Oc1cc(C)c(Cl)c2c(OC(C)=O)cc(C(C)=O)c(O)c12	/	/	-10	/	/
Cc1cc(C(=O)NNCc2ccccc2)no1	56*	101	-4	1	6
CCCCN(CC)CCNC(=O)c1cc2cc3ccc(Cl)cc3nc2o1	8	i	-18	41	/
O=C(COC(=O)c1c(Cl)cccc1Cl)NC1CCCCCCC1	6	92	-2	-2	1
C=CCn1c(SCC(=O)Nc2ccccc2OC)nnc1-c1ccco1	/	/	-8	/	/
CCOc1ccc2nc(N(CCN(C)C)C(=O)c3cc4ccccc4cc3OC)sc2c1	-3	102	/	3	/
CCCC[C@@H]1C=C(C(=O)O)[C@H](c2ccc(C)cc2)N1S(=O)(=O)c1ccc(C)cc1	53*	105	-5	-3	-2
CC(=NNc1nc2ccccc2o1)c1ncccn1	/	93	-7	-2	/
CCOC(=O)c1c(C)[nH]c(C(=O)COC(=O)C2(C)CC2(Cl)Cl)c1C (stereo not given)	-9	87	-4	8	3
COc1ccc(NC(=O)Cn2c(=O)oc3cc(S(=O)(=O)N4CCCC4)ccc32)c(OC)c1	-11	104	-5	-1	/
COc1ccc2c(-c3ccc(OCCN4CCCCC4)cc3)c(-c3ccccc3OC)sc2c1	/	103	/	66*	0
CN(C)CCNc1nc(Oc2ccccc2)c2sccc2n1	/	98	-6	-2	/
CC(=O)C[C@@H](O)CC(=O)[C@@H]1OC(=O)[C@@H](C)C/C=C\Cc2ccccc21	37	101	/	-1	/
O=C(CSc1nnc(Nc2ccccc2F)s1)Nc1cccc(S(=O)(=O)N2CCCCC2)c1	14	96	-4	-1	/
CC(Sc1ccc2nnc(-c3ccc(F)cc3)n2n1)C(=O)O (stereo not given)	-8	99	-7	-4	/
CCOc1ccc(CN2CCN(Cc3c(C)nn(CC)c3C)CC2CCO)cc1 (stereo not given)	6	97	-5	-4	/
CCCc1c(Cc2cccc(F)c2)ncn1CCc1ccccc1OC	/	/	-12	/	/
Cc1cccn2c(=O)c(/C=C(\C#N)C(=O)NC3CCS(=O)(=O)C3)c(N3CCC(C(N)=O)CC3)nc12 (stereo not given)	26	99	+	3	/
SMILES	VLA-4 inh	ABCB6 inh MLPCN	CaV13 ICDI inh	Exocytosis inh	VLA-4 mod pick
CCOC(=O)C1(S(=O)(=O)c2ccc(Cl)cc2)CCN(Cc2ccc(C)cc2)CC1	9	103	-5	-4	6
O=C(CC1SC(=O)N(Cc2ccccc2Cl)C1=O)Nc1nccs1 (stereo not given)	0	99	1	-2	/
COC(=O)c1ccc(CN2C(=O)[C@]3(OCCC=C[C@H]3C)c3ccccc32)cc1	/	/	-3	/	/
Nc1nc2c(ncn2[C@@H]2O[C@H](C(=O)NCCCN3CCCC3=O)[C@@H](O)[C@H]2O)c(=O)[nH]1	/	/	-8	/	/
Cc1ccnc(NS(=O)(=O)c2ccc(N)cc2)n1	7	101	-4	-3	-1
Cn1c(SCC(=O)N2c3ccccc3Sc3ccccc32)nc2ccccc21	0	94	-2	-2	/
COc1cccc(N2CCN(C(=O)CCc3nnc4ccc(N5CCCC5)nn34)CC2)c1	-10	101	-3	6	/
O=C(Nc1ccccc1)OCc1cnc(Cl)s1	0	99	1	17	3
Cc1ccc(O)c([C@H](CCN(C(C)C)C(C)C)c2ccccc2)c1	53*!	98	-4	-2	-10
O=c1[nH]c(C2CCN(S(=O)(=O)c3ccc(S(=O)(=O)NC4CC4)cc3)CC2)nc2c1nnn2Cc1cccc(F)c1	4	100	-5	-7	/
O=C(Nc1ccccc1)OCc1cncs1	7	101	-7	-6	6
CC(=O)c1ccccc1NS(=O)(=O)c1ccccc1Cl	-3	97	-4	-2	4
Cc1cccc(N2CCN(C(=O)c3cccc(N4C(=O)C5C6C=CC(C6)C5C4=O)c3)CC2C)c1 (stereo not given)	4	94	-7	5	/
O=C(CCc1nc(-c2ccccc2Cl)no1)NC1CCCC1	-13	99	/	1	/
COC(=O)Nc1ccc(S(=O)(=O)N2CCCc3cccc(O)c32)cc1	-6	99	0	-3	/
Cc1ccc(NS(=O)(=O)c2ccc3c(c2)CC(=O)N3)cc1F	41	97	-3	-2	3
CCOC(=O)CC(=O)c1[nH]c(C)c(C(=O)OCC)c1C	14	103	-12	0	/
Cc1cccc(C)c1NC(=O)Cn1cc(C=O)c2ccccc21	5	100	-5	-5	8
Cc1cccc(-n2c(Cc3cc(=O)[nH]c(=O)[nH]3)nnc2SCC(=O)N2CCCCC2)c1	54*	99	-2	2	10
O=C(CNC(=O)c1sc2ccccc2c1Cl)NCc1cccc(C(F)(F)F)c1	53*	97	-3	-6	0
COCCCNC(=O)CN(Cc1ccccc1)S(=O)(=O)c1ccccc1	-1	102	-20	2	/
NS(=O)(=O)c1cccc(NC(=O)Nc2ccccc2)c1	-7	114	-4	-8	11
CCC(CC)NC(=O)Nc1cccc(C)c1C	45	97	-16	-8	8
COc1ccc2nc(NC(=O)CSCc3c(C)noc3C)sc2c1	-3	89	-5	10	/
CCCCCCCCN1C(=O)[C@@H](CC(=O)NCCCOC)C[C@@]2(C(=O)OC)C1=C[C@H](C1CCCC1)O[C@@H]2C	/	/	-9	/	/
Cc1cc(C)cc(NC(=O)c2sc3nc4n(c(=O)c3c2C)CCC4)c1	6	92	-7	-6	/

Screens from PubChem.
